# Results as given in PubChem BioAssay (EPA / NIEHS).
# Inconclusive results are not listed. Active and inactive are the calls of the source. The calls were made as follows, unless noted: active = hit-call score of the fitted dose curve at least 0.9, where 1 is the maximum; inactive = score below 0.9.
# Legend:
# [1] = target: Estrogen receptor (Homo sapiens) (UniProt P03372); experiment: CCTE_Deisenroth_AIME_384WELL_LUC_Active: CCTE's 384-well Estrogen Receptor Transactivation Assay with AIME metabolic competence (ERTA luciferase; metabolism positive), Deisenroth Lab (AID 2284030; active = hit-call score of the fitted dose curve at least 0.9, where 1 is the maximum)
# In short: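 Chemicals (10-point, 0.002-200 uM) were first incubated 2 hours with alginate-immobilized induced male Sprague Dawley rat liver S9. The conditioned medium was then applied to VM7Luc4E2 cells for 24 hours, with ER luciferase induction read by luminescence relative to 17beta-estradiol.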
# [2] = CCTE_Deisenroth_AIME_384WELL_CTox_Active: Cytotoxicity Assessment (CTOX) in CCTE's 384-well Estrogen Receptor Transactivation Assay with AIME metabolic competence (metabolism positive), Deisenroth Lab (AID 2284037; active = hit-call score of the fitted dose curve at least 0.9, where 1 is the maximum;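 also: chemicals first conditioned 2 h by alginate-bound induced rat liver S9 before cells; activity means signal loss indicating cell death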)
# In short: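 Chemicals pre-incubated 2 hours with alginate-immobilised phenobarbital/beta-naphthoflavone-induced male Sprague Dawley rat liver S9, then conditioned medium applied 24 hour to VM7Luc4E2 cells. Viability by fluorogenic protease substrate; 10-point series 0.002 - 200 uM.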
# [3] = target: Estrogen receptor (Homo sapiens) (UniProt P03372); experiment: CCTE_Deisenroth_AIME_384WELL_LUC_Inactive: CCTE's 384-well Estrogen Receptor Transactivation Assay without AIME metabolic competence (ERTA luciferase; metabolism negative), Deisenroth Lab (AID 2284038; active = hit-call score of the fitted dose curve at least 0.9, where 1 is the maximum;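 also: hits raise estrogen receptor luciferase signal so potencies reflect agonists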)
# In short: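 Metabolism-negative mode: AIME lids stamped in alginate-water, no hepatic S9. 2 h chemical incubation → medium onto VM7Luc4E2 ERTA, 24 h. Readout luciferase luminescence; gain-of-signal fit vs 17beta-estradiol. Conc. 0.002 - 200 uM.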
# [4] = CCTE_Deisenroth_AIME_384WELL_CTox_Inactive: Cytotoxicity Assessment (CTOX) in CCTE's 384-well Estrogen Receptor Transactivation Assay without AIME metabolic competence (metabolism negative), Deisenroth Lab (AID 2284039; active = hit-call score of the fitted dose curve at least 0.9, where 1 is the maximum;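 also: cell viability via live-cell protease substrate cleaved to fluorescent probe; cells exposed 24 h to medium preincubated 2 h with alginate-water beads without S9; loss of fluorescence signal means loss of viability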)
# In short: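 VM7Luc4E2 human breast cells received conditioned medium from a 2 h incubation of chemical with alginate-water microspheres (no S9), then were exposed 24 h. Viability was read as protease-substrate cleavage to a fluorescent probe; loss of signal was fitted bidirectionally over 0.002–200 uM.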
# [5] = target: Estrogen receptor (Homo sapiens) (UniProt P03372); experiment: CCTE_Deisenroth_AIME_384WELL_LUC_Shift: CCTE's 384-well Estrogen Receptor Transactivation Assay with AIME metabolic competence data shift (ERTA luciferase; difference in metabolism positive and negative), Deisenroth Lab (AID 2284041);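 also: shift is response with S9 minus without S9 so positive means metabolism raised ER signal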
# In short: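 Chemicals (0.002–200 uM, 10 points) pre-incubated 2 h with alginate-encapsulated induced male Sprague Dawley rat liver S9 or S9-free, then medium applied 24 h to VM7Luc4E2 cells; luciferase. Endpoint is per-concentration difference, S9-positive minus negative.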
# DIO2 (gene 1734) = experiment: CCTE_GLTED_hDIO2: CCTE's human Deiodinase 2 (DIO2) Inhibition Assay, Great Lakes Toxicology and Ecology Division (GLTED) Lab (AID 2284050; active = hit-call score of the fitted dose curve at least 0.9, where 1 is the maximum)
# In short: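 Readout: absorbance from Sandell-Kolthoff detection of free iodide released by human DIO2 during a 3 h incubation with chemical. Cell-free format, n=3; activity fitted relative to DMSO negative control.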
# [6] = CCTE_Shafer_MEA_dev_firing_rate_mean: CCTE's Neural Network Formation Assay for Mean Firing Rate, Shafer Lab (AID 2284031)
# In short: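 Read-out: spike count/recording length, averaged over active electrodes, then AUC across days 5, 7, 9, 12. Rat cortical cultures on MEA; continuous 12-day exposure, media and treatment renewed DIV 5, 9; DMSO baseline.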
# [7] = CCTE_Shafer_MEA_dev_per_burst_spike_percent: CCTE's Neural Network Formation Assay for Percent of Spikes in a Burst, Shafer Lab (AID 2284032);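 as to AC50: fitted as a decrease in burst spike percentage below DMSO baseline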
# In short: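 Value is trapezoidal AUC over recordings on days 5, 7, 9 and 12 of the well-mean fraction of spikes falling in single-electrode bursts; rat cortical cultures exposed continuously from plating, treatment renewed DIV 5 and 9, fitted downward against DMSO.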
# [8] = CCTE_Shafer_MEA_dev_burst_rate: CCTE's Neural Network Formation Assay for Burst Rate, Shafer Lab (AID 2284042)
# In short: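 Rat primary cortical cultures on PEI/laminin MEA; compound from plating, re-dosed at DIV 5, 9 media change. Single-electrode bursts/recording length, well mean of active electrodes; AUC over DIV 5–12 recordings; loss-of-signal vs DMSO.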
# [9] = CCTE_Shafer_MEA_dev_bursting_electrodes_number: CCTE's Neural Network Formation Assay for Number of Bursting Electrodes, Shafer Lab (AID 2284043; active = hit-call score of the fitted dose curve at least 0.9, where 1 is the maximum;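 as to AC50: potency is for loss of bursting electrodes relative to DMSO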)
# In short: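 Rat cortical primary neurons, 48-well MEA, 16 electrodes/well; dosing DIV 0–12, re-dosed with full media change DIV 5, 9. Recordings DIV 5/7/9/12, AxIS adaptive spike detector; bursting electrode = ≥1 burst/2 min. AUC across days; loss of signal vs DMSO.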
# [10] = CCTE_Shafer_MEA_dev_per_burst_interspike_interval: CCTE's Neural Network Formation Assay for Burst Interspike Interval, Shafer Lab (AID 2284044);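 as to AC50: potency for a decrease of within-burst interspike interval below DMSO level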
# In short: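 Primary rat cortical neurons on 48-well MEA plates, exposed from day 0 through day 12, treatment renewed at DIV 5 and 9. Within-burst interspike interval recorded days 5, 7, 9, 12, well-averaged, summarised as AUC; negative fit versus DMSO.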
# [11] = CCTE_Shafer_MEA_dev_burst_duration_mean: CCTE's Neural Network Formation Assay for Mean Burst Duration, Shafer Lab (AID 2284045)
# In short: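 Rat cortical cultures, 1.5 x 10^5 cells/well with laminin drop; continuous dosing days 0–12, media plus treatment refreshed DIV 5, 9. AxIS adaptive spike detection; mean single-electrode burst duration, AUC over four recordings, negative direction vs DMSO.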
# [12] = CCTE_Shafer_MEA_dev_interburst_interval_mean: CCTE's Neural Network Formation Assay for Mean Interburst Interval, Shafer Lab (AID 2284046);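 also: well-mean interburst interval of bursting electrodes as AUC over four recording days; curve fitted for decrease in interburst interval relative to DMSO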
# In short: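 Rat cortical neurons, 1.5 x 10^5 cells/well, 48-well MEA; compound from day 0 through DIV 12, media and treatment renewed DIV 5/9. Recordings DIV 5, 7, 9, 12; well-mean interburst interval → trapezoidal AUC, loss direction vs DMSO.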
# [13] = CCTE_Shafer_MEA_dev_inter_network_spike_interval_mean: CCTE's Neural Network Formation Assay for Mean Inter-network Spike Interval, Shafer Lab (AID 2284047);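 as to AC50: potency for a decrease in mean inter-network spike interval below DMSO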
# In short: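 Primary rat cortical neurons on PEI-coated 48-well MEAs (16 electrodes/well) were exposed from plating day 0 to DIV 12, with dosing renewed at DIV 5 and 9. Recordings at DIV 5, 7, 9, 12 were collapsed by trapezoidal AUC, loss-of-signal fit vs DMSO.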
# [14] = CCTE_Shafer_MEA_dev_network_spike_number: CCTE's Neural Network Formation Assay for Number of Network Spikes, Shafer Lab (AID 2284048);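 also: synchronized bursts across electrodes counted on days 5 7 9 12 and integrated as AUC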
# In short: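 Rat cortical primary cultures on 48-well MEA (16 electrodes/well); continuous exposure DIV 0–12, full medium and treatment exchange DIV 5, 9. Readout: network spike count, AxIS adaptive detection, recordings DIV 5/7/9/12 collapsed to AUC; loss-of-signal fit, DMSO baseline.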
# [15] = CCTE_Shafer_MEA_dev_network_spike_peak: CCTE's Neural Network Formation Assay for Mean Number of Electrodes in Network Spike, Shafer Lab (AID 2284049);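 as to AC50: fitted for loss of signal meaning fewer electrodes in network spikes than DMSO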
# In short: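 Network-spike peak electrode count from recordings on days 5, 7, 9 and 12 was combined as trapezoidal area under the curve. Rat cortical cultures were treated continuously from plating, with compound renewed at each feed (DIV 5, 9); fits versus DMSO.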
# [16] = CCTE_Shafer_MEA_dev_spike_duration_mean: CCTE's Neural Network Formation Assay for Mean Spike Duration, Shafer Lab (AID 2284051);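 also: mean network spike duration pooled as area under curve over DIV 5 to 12 recordings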;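 as to AC50: potency for a decrease in mean network spike duration versus DMSO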
# In short: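 Rat cortical primary cultures, 48-well MEA (16 electrodes/well); compound from plating, renewed DIV 5, 9. Network spike duration (AxIS adaptive detector) recorded DIV 5/7/9/12, combined as trapezoidal AUC; loss direction vs DMSO.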
# [17] = CCTE_Shafer_MEA_dev_network_spike_duration_std: CCTE's Neural Network Formation Assay for Standard Deviation of Network Spike Duration, Shafer Lab (AID 2284052);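 also: area under curve of spike duration SD across recording days 5 to 12; hits are decreases in network spike duration SD versus DMSO vehicle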
# In short: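 Rat cortical cultures, 1.5 x 10^5 cells/well, exposed continuously from plating to DIV 12 with media/compound renewal at DIV 5, 9. Spontaneous activity recorded DIV 5/7/9/12, AxIS adaptive spike detector; AUC across days; negative direction vs DMSO.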
# Sequence of Estrogen receptor (Homo sapiens) (P03372 whole entry, looked up): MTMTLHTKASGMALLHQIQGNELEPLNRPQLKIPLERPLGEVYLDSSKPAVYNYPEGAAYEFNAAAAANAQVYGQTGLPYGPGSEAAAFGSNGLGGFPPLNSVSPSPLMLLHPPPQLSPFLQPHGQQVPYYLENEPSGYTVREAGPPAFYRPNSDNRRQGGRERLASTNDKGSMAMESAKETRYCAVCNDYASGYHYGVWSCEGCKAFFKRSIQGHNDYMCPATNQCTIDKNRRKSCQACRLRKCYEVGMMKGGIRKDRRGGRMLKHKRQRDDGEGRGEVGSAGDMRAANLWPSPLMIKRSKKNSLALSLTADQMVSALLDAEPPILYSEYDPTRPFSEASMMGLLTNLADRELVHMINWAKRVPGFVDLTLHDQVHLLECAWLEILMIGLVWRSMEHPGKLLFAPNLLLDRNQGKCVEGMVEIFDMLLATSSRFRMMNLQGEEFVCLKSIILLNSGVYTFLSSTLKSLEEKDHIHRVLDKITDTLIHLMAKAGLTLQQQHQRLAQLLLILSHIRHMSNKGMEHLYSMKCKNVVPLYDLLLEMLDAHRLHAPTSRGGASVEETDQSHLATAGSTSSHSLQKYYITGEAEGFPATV
structure (smiles),measurement,setting,value
COc1cccc(-c2ccc(/C=C\CN3CCCCCC3)cc2Cl)c1,outcome,[1],inactive
same,outcome,[2],inactive
same,outcome,[3],inactive
same,outcome,[4],inactive
same,outcome,[5],inactive
same,AC50,DIO2 (gene 1734),77700 nM (active)
CNCc1ccc(NC(=O)c2c[nH]c3c2C(=O)CCC3)cc1,outcome,[6],inactive
same,AC50,[7],1980 nM (active)
same,outcome,[2],inactive
same,outcome,[4],inactive
same,outcome,[8],inactive
same,AC50,[9],1980 nM (active)
same,outcome,[10],inactive
same,outcome,[11],inactive
same,outcome,[12],inactive
same,outcome,[13],inactive
same,outcome,[14],inactive
same,AC50,[15],2030 nM (active)
same,AC50,[16],666 nM (active)
same,outcome,[17],inactive
C=CC(=C)CCC=C(C)C,outcome,[1],inactive
same,outcome,[3],inactive
same,outcome,[5],inactive
O=C(O)c1cccc(Oc2ccccc2)c1,outcome,[1],inactive
same,outcome,[2],inactive
same,outcome,[3],inactive
same,AC50,[4],0.708 nM (active)
same,outcome,[5],inactive
COc1ccc(-n2nc(C(F)F)cc2-c2ccc(S(C)=O)cc2)cc1 (stereo not drawn),outcome,[6],inactive
same,outcome,[7],inactive
same,outcome,[8],inactive
same,AC50,[9],10000 nM (active)
same,outcome,[10],inactive
same,outcome,[11],inactive
same,outcome,[12],inactive
same,outcome,[13],inactive
same,outcome,[14],inactive
same,AC50,[15],1980 nM (active)
same,AC50,[16],1980 nM (active)
same,outcome,[17],inactive
O=c1[nH]c2ccc(S(=O)CCN3CCC(Cc4ccc(F)cc4)CC3)cc2o1 (stereo not drawn),outcome,[1],inactive
same,outcome,[3],inactive
same,outcome,[5],inactive
O=C1CCC(N2C(=O)c3ccccc3C2=O)C(=O)N1 (stereo not drawn),outcome,[6],inactive
same,outcome,[7],inactive
same,outcome,[8],inactive
same,outcome,[9],inactive
same,outcome,[10],inactive
same,outcome,[11],inactive
same,outcome,[12],inactive
same,outcome,[13],inactive
same,outcome,[14],inactive
same,outcome,[15],inactive
same,outcome,[16],inactive
same,outcome,[17],inactive
CC[C@H](C)C(=O)O[C@H]1C[C@@H](C)C=C2C=C[C@H](C)[C@H](CC[C@@H]3C[C@@H](O)CC(=O)O3)[C@H]21,outcome,[6],inactive
same,AC50,[7],10000 nM (active)
same,outcome,[8],inactive
same,AC50,[9],1910 nM (active)
same,AC50,[10],2900 nM (active)
same,outcome,[11],inactive
same,AC50,[12],2900 nM (active)
same,AC50,[13],1980 nM (active)
same,outcome,[14],inactive
same,AC50,[15],1560 nM (active)
same,AC50,DIO2 (gene 1734),82500 nM (active)
same,AC50,[16],2550 nM (active)
same,outcome,[17],inactive
